# Measurements reported in PubChem BioAssay AID652054 (National Center for Advancing Translational Sciences (NCATS), 2013).
# Among all 360,000 compounds or so, about 9,100 (2.5%) were called active. Not shown: some 4% with an inconclusive outcome. Rule as the data show it: active = max response below about -50%; inconclusive = no clear call, values can overlap the other calls; inactive = above that. The full list was thinned out, with actives kept by preference.
# Biological target: D(3) dopamine receptor (Homo sapiens) (UniProt P35462)
# Assay: qHTS of D3 Dopamine Receptor Antagonist: qHTS
# Details: D3R cells, DiscoveRx beta-arrestin luminescence, antagonist mode; hits give low values
# Outline: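 Cells expressing the human receptor were seeded at 1500 cells/well, incubated overnight at 37 degrees C in 5% CO2, then exposed to library compounds with dopamine controls for 90 minutes at 37 degrees C before luminescent detection.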
# % is scaled to controls: 0 for no effect and ±100 for the full control effect.
# Chain of D(3) dopamine receptor (Homo sapiens) (P35462 whole entry, looked up): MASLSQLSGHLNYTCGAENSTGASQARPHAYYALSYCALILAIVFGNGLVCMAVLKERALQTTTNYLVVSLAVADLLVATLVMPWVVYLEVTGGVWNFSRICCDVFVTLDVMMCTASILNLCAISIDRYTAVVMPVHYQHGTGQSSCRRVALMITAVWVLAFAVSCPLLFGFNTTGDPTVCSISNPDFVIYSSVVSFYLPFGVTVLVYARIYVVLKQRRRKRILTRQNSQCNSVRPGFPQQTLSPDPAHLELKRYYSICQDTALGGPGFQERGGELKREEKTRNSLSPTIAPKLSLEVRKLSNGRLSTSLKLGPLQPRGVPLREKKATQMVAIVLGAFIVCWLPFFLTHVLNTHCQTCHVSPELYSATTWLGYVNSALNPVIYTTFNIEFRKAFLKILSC
row,SMILES,"max response, negative = inhibition"
1,OCCc1ccc(NCCc2ccco2)cc1,11.1% (inactive)
2,CCCCN(C(C)=O)c1ccc2c(c1)C1CC2CCN1Cc1ccccc1 (stereo not given),-22% (inactive)
3,CSc1ccccc1NC(=O)CN(C)CC(=O)Nc1ccc(Cl)cc1[N+](=O)[O-],-10.8% (inactive)
4,O=C(COC(=O)/C=C/c1ccc(Cl)cc1)NC1CCS(=O)(=O)C1 (stereo not given),-20.8% (inactive)
5,CC1CCCC(C)N1C(=O)COC(=O)c1ccccc1C(=O)c1ccccc1 (stereo not given),-17.2% (inactive)
6,CCC(O)C1CCN(Cc2cn(-c3ccc(OC)cc3)nc2-c2cccc(F)c2)CC1 (stereo not given),-73% (active)
7,CC(=O)N/C(=C/c1ccc(OC(F)F)cc1)C(=O)O,-58.1% (active)
8,CC1Cc2[nH][nH]c(=O)c2C(C2CC2)O1 (stereo not given),2.81% (inactive)
9,Cc1cccc(C)c1NC(=O)C(c1ccc(C(F)(F)F)cc1)n1c(=O)c(-c2ccco2)nc2ccccc21 (stereo not given),-12.7% (inactive)
10,COc1ccc(NC(=O)N2CCC(Cc3ccccc3)CC2)cc1,-18% (inactive)
11,CC1CCCCC1NC(=O)/C(C#N)=C/C=C/c1ccccc1[N+](=O)[O-] (stereo not given),-12.8% (inactive)
12,CCOC(=O)C1CCCN(C(=O)c2ccc(C)c(F)c2)CC1 (stereo not given),-26.1% (inactive)
13,O=C(CSc1nnc2scc(-c3ccc(F)cc3)n12)NCc1ccco1,5.75% (inactive)
14,CN1/C(=C\C=C2\N=C(c3ccc(F)cc3)OC2=O)C(C)(C)c2ccccc21,-63.7% (active)
15,CC(C)c1cccc(-c2csc(C(O)c3ccccc3)n2)c1 (stereo not given),-27.4% (inactive)
16,O=C(/C=C\c1ccc2c(c1)OCO2)NC1(C(=O)Nc2ccc3c(c2)OCCO3)CCCCC1,-59.6% (active)
17,Cc1nn(C)cc1CNC(=O)Nc1ccc(Cl)cc1,6.1% (inactive)
18,CCOC(=O)C(=Cc1ccccc1)C(=O)c1ccccc1,-59.2% (active)
19,CC1CC(NC(=S)N(C)C)CC(C)(C)C1 (stereo not given),-2.04% (inactive)
20,COc1ccc(NC(=O)C2(C)Cc3c(-c4cccc(NC(C)=O)c4)ccnc3O2)cc1OC (stereo not given),17.2% (inactive)
21,CN1CCN(S(=O)(=O)c2ccc(N3CCN(c4ccccc4O)CC3)c([N+](=O)[O-])c2)CC1,-19.5% (inactive)
22,COCCNc1ncnc2c1ncn2[C@H]1CN(Cc2ccc(OC)cc2)C[C@@H](CO)O1,6.87% (inactive)
23,Cc1ccc(OCCNC(=O)CN2C(=O)NC3(CCCC3)C2=O)cc1,-22.9% (inactive)
24,CCOC(=O)N1CCN(S(=O)(=O)c2ccc(OC)cc2)CC1,3.43% (inactive)
25,CC1CCCN(CC(O)COCc2ccccc2)C1 (stereo not given),-0.0789% (inactive)
26,COc1ccc(CN2CN(C(C)C)CSC2=S)cc1,-12.9% (inactive)
27,CC(C)NC(=O)Nc1ccc2c(c1)C(=O)N([C@H](C)CO)C[C@H](C)[C@@H](CN(C)Cc1ccc(C(F)(F)F)cc1)OCCCC[C@@H](C)O2,-28.7% (inactive)
28,COC(=O)C[C@@H]1C=C[C@@H](NS(=O)(=O)c2cccc(OC)c2)[C@@H](CO)O1,3.79% (inactive)

row,SMILES,"max response, negative = inhibition"
1,Cc1ccc(CCC(=O)Nc2ncc(Cc3cc(Cl)ccc3Cl)s2)o1,-12.7% (inactive)
2,Cc1cccc(N(C)C(=O)c2cc3c(=O)[nH]c4ccc(C)cc4c3s2)c1,-15.8% (inactive)
3,CCOc1ccc(CN2CCCN(C)CC2)cc1,-29.1% (inactive)
4,O=C(Nc1ccc(Sc2ccc(Br)cc2)cc1)c1ccco1,17.2% (inactive)
5,CC(C)C1C(=O)N(Cc2cn(CCC3OCCO3)nn2)CCS(=O)(=O)N1Cc1ccc(-c2ccccc2C(F)(F)F)cc1 (stereo not given),-3.14% (inactive)
6,Cc1ccc2c(c1)C1CN(C)CCC1N2C(=O)c1ccccc1NS(=O)(=O)c1ccc(F)cc1C (stereo not given),-23.3% (inactive)
7,Cc1ccc(Cc2cnc(NC(=O)/C(C#N)=C/c3ccc(-c4cccc([N+](=O)[O-])c4)o3)s2)cc1,-59.9% (active)
8,CCOc1ccc(C(=O)NC2CCN(S(=O)(=O)CC)CC2)cc1,8.12% (inactive)
9,COc1ccc(CCC(C)N2CCc3ccccc3C2)cc1 (stereo not given),-112% (active)
10,O[C@H]1C[C@H](c2ccc(Cl)cc2)N(Cc2cccs2)C[C@@H]1n1cc(C2CC2)nn1,-1.65% (inactive)
11,CN(C)c1cccc(NC(=O)c2ccc(-c3ccc(F)c(F)c3)c3ccoc23)c1,-0.987% (inactive)
12,Nc1c(C(=O)c2cccs2)sc2nsc(SCCN3CCCCC3)c12,-51.8% (active)
13,O=C(Nc1ccc(N2CCOCC2)cc1)c1cccc2c(-c3ccc(F)c(F)c3)coc12,-14.5% (inactive)
14,CCCNC(=O)C1(C)CCN(C(=O)c2ccccc2OC(F)(F)F)C1 (stereo not given),7.72% (inactive)
15,O=C(COc1cccc(-n2cnnn2)c1)NCCC1=CCCCC1,-5.35% (inactive)
16,COc1ccc(-c2cc(C(=O)NCCCN3CCOCC3)no2)cc1,1.86% (inactive)
17,COc1cc2c(cc1OC)C(Nc1ccc(S(N)(=O)=O)cc1)=NC(C)(C)C2,3.38% (inactive)
18,CN(Cc1ccccc1F)c1cc2c(c3c1ccn3C)C1CCC2O1 (stereo not given),-29.6% (inactive)
19,O=S1(=O)C[C@@H](N2CCN(CCO)CC2)[C@H](COCc2ccccc2)N1,1.72% (inactive)
20,C[C@@H]1CN([C@@H](C)CO)C(=O)CCCn2nncc2CO[C@H]1CN(C)Cc1ccc(C(F)(F)F)cc1,20.1% (inactive)
21,OC(COc1ccc(F)cc1Cl)CN1CCc2ccccc2C1 (stereo not given),-83.8% (active)
22,Cc1nnc(SCC(=O)N/N=C/c2cn(-c3ccccc3)nc2-c2ccc(F)cc2)n1-c1ccccc1,-52.1% (active)
23,CC(C)Oc1cc(F)ccc1-c1cc(C(=O)Nc2cccc(Cl)c2)[nH]n1,0% (inactive)
24,Cn1c(=O)c2cc(NC(=O)NCCc3cccs3)ccc2n1Cc1cccc(C(F)(F)F)c1,18.7% (inactive)
25,C[C@H](CO)N1C[C@H](C)[C@@H](CN(C)C(=O)C2CCCCC2)OCc2cnnn2CCCC1=O,-18.3% (inactive)
26,COc1ccc(NC(=O)c2sccc2SCC#N)cc1,-82.3% (active)
27,Cc1nnc(SC(C)C(=O)c2c[nH]c3ccccc23)n1C1CC1 (stereo not given),20.8% (inactive)
